Our source for the Potency, activity, negative = inhibition and activity change, negative = inhibition values is PubChem BioAssay (Tox21).

Inconclusive results are not listed. Entries that show only a call come without a potency. Calls of active or inactive are those of the source. The call rests on the fitted dose curve.

Chain of Acetylcholinesterase (Homo sapiens) (P22303 whole entry, looked up): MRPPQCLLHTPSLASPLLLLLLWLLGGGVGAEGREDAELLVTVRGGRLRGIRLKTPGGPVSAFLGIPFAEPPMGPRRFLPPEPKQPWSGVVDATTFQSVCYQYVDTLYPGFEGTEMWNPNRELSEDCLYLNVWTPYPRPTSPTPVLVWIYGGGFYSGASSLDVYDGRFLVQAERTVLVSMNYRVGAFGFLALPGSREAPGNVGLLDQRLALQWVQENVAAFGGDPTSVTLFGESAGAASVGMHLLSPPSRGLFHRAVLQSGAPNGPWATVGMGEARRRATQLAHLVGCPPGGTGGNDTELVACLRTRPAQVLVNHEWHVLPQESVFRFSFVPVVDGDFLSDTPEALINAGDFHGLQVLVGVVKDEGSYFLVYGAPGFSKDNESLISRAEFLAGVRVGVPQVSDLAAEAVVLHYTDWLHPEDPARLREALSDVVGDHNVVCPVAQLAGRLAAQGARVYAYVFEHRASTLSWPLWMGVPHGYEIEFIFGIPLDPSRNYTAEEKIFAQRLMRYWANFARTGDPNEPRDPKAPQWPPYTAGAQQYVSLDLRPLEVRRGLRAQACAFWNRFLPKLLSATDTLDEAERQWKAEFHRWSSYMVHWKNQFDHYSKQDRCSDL

One assay concerns the target Acetylcholinesterase (Homo sapiens) (UniProt P22303). The experiment in a line: Acetylcholinesterase (AChE) small molecule antagonists: colormetric cell-based qHTS assay (AID 1347395). Further: nearly all actives have a fitted effect of over 30% in size. Further: potency means the concentration at half of the fitted maximal effect. The note with it: SH-SY5Y cells AChE activity, colorimetric (Ellman); series mostly up to 115 µM. In outline: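 In this cell-based qHTS, attached SH-SY5Y cells were treated with test chemicals for 30 min, after which acetylthiocholine hydrolysis was followed by DTNB colour development over 90 min at 37 C.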
For orientation: qHTS replaces the single test concentration by a dilution series.
Turning to `CC(=O)/C=C/C1=C(C)CCCC1(C)C`, the Potency is 35.6 µM (active).

Consider `CC(=O)Oc1ccccc1C(=O)Nc1ncc([N+](=O)[O-])s1`, for which the Potency entry was “inactive”.

In the case of `CC(=O)OC/C=C(/C)CCC=C(C)C`, the Potency entry was “inactive”.

With `O=C(Cn1ccnc1[N+](=O)[O-])NCc1ccccc1`, the Potency entry was “inactive”.

Take `COC(C)(C)CCCC(C)CC=O` (configuration not stated): the Potency result is “inactive”.

On to `O=C1c2ccccc2C(=O)C1c1nc2ccccc2c(Br)c1O`, for which the Potency entry is “inactive”.

Regarding `CCCCCC/C=C/C(=O)OC`, the Potency entry was “inactive”.

`c1ccc(Cc2ccccc2)cc1`: the Potency result is “inactive”.

As to `C[C@]12CCC(=O)C=C1CC[C@@H]1[C@@H]2CC[C@@]2(C)[C@H]1CC[C@]2(O)C(=O)CO`, the Potency result was “inactive”.

For the molecule `CCOC(=O)C(F)(F)F`, the Potency result is “inactive”.

Take `CCCCCCCCCCCCCCCCCBr`: the activity, negative = inhibition is 0.585% [at 23.6 µM] (inactive).

In the case of `Nc1nnc(-c2cccc(Cl)c2Cl)c(N)n1`, the Potency entry is “inactive”.

For `Cc1c(OCC(F)(F)F)ccnc1CS(=O)c1nc2ccccc2[nH]1` (configuration not stated), the Potency entry is “inactive”.

As to `CCCCCCCCCCC(CO)CCCCCCCC` (configuration not stated), the Potency result was “inactive”.

As to `C1COCCN1`, the Potency entry is “inactive”.

As to `CCCCCCCCS`, the Potency result was “inactive”.

Consider `CCCCCCCCCCCCCCBr`, for which the Potency result is “inactive”.

The target is the same in the next assay. Briefly: Acetylcholinesterase (AChE) small molecule antagonists: enzyme-based qHTS assay (AID 1347397). Further: nearly all actives have a fitted effect of over 55% in size. The note with it: Potency: AChE enzyme activity inhibition; outcome: AChE enzyme activity inhibition; series mostly up to 115 µM. The method in brief: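 rhAChE 50 mU/mL (dispensed) + cpd or DMSO, 30 min RT; add DTNB/acetylthiocholine cocktail, 10 min RT; colorimetric thiocholine readout. qHTS, 1536-well format.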
For the molecule `CC(=O)Oc1ccc2c(c1)CC[C@@H]1[C@@H]2CC[C@]2(C)[C@@H](O)CC[C@@H]12`, the Potency result was “inactive”.

For `CC(=O)Nc1ccc(S(=O)(=O)Nc2ccc([N+](=O)[O-])cc2)cc1`, the Potency entry is “inactive”.

As for `CO[Si](CCCn1c(=O)n(CCC[Si](OC)(OC)OC)c(=O)n(CCC[Si](OC)(OC)OC)c1=O)(OC)OC`, the Potency result is “inactive”.

For `CCCCCCCOC(=O)CCC`, the Potency result is “inactive”.

`c1ccc2cc(Nc3ccc(Nc4ccc5ccccc5c4)cc3)ccc2c1`: the Potency result was “inactive”.

On to `O=C1c2ccccc2C(=O)C1c1ccc2cc(S(=O)(=O)O)cc(S(=O)(=O)O)c2n1`, for which the Potency entry was “inactive”.

For the molecule `CC(C)COC(=O)/C=C/c1ccccc1`, the Potency result was “inactive”.

For `O=S(=O)(O)CCO`, the Potency entry is “inactive”.

Turning to `c1ccc(SSc2ccccc2)cc1`, the Potency entry is “inactive”.

`Cc1onc(-c2ccccc2)c1C(=O)Cl`: the Potency entry was “inactive”.

Regarding `O=Cc1ccc(C(=O)O)cc1`, the Potency result is “inactive”.

In the case of `C=CCOC(=O)/C=C\C(=O)OCC=C`, the Potency result was “inactive”.

With `CCn1c2ccccc2c2ccccc21`, the Potency entry is “inactive”.

As for `CCOCCOCCO`, the Potency result was “inactive”.

In the case of `CCCCCCCCCCCC(=O)OC`, the Potency entry is “inactive”.

Take `COCc1c(C(C)C)nc(C(C)C)c(/C=C/[C@@H](O)C[C@@H](O)CC(=O)O)c1-c1ccc(F)cc1`: the Potency result is “inactive”.

Turning to `CN(C)[C@@H]1C(=O)C(C(N)=O)=C(O)[C@@]2(O)C(=O)C3=C(O)c4c(O)cccc4C[C@H]3C[C@@H]12`, the Potency entry was “inactive”.

For `C/C=C/C(=O)N(CC)c1ccccc1C`, the Potency entry is “inactive”.

As for `O=C(O)Cn1cnnn1`, the Potency result is “inactive”.

Turning to `F[B-](F)(F)F`, the Potency result is “inactive”.

`CC(=O)[O][Al][O]C(C)=O`: the Potency result is “inactive”.

On to `[Cl][Sc]([Cl])[Cl]`, for which the Potency entry is “inactive”.

With `CCOC(=O)[C@H](CCc1ccccc1)N[C@@H](C)C(=O)N1C(=O)N(C)C[C@H]1C(=O)O`, the Potency entry is “inactive”.

As for `CC(=O)/C=C/C1=C(C)CCCC1(C)C`, the Potency entry was “inactive”.

In the case of `CC(=O)Oc1ccccc1C(=O)Nc1ncc([N+](=O)[O-])s1`, the Potency entry is “inactive”.

Consider `CC(=O)OC/C=C(/C)CCC=C(C)C`, for which the Potency entry was “inactive”.

For `O=C(Cn1ccnc1[N+](=O)[O-])NCc1ccccc1`, the Potency entry is “inactive”.

Regarding `COC(C)(C)CCCC(C)CC=O` (configuration not stated), the Potency result is “inactive”.

For `O=C1c2ccccc2C(=O)C1c1nc2ccccc2c(Br)c1O`, the Potency result is “inactive”.

Regarding `CCCCCC/C=C/C(=O)OC`, the Potency result was “inactive”.

Consider `c1ccc(Cc2ccccc2)cc1`, for which the Potency entry is “inactive”.

Consider `C[C@]12CCC(=O)C=C1CC[C@@H]1[C@@H]2CC[C@@]2(C)[C@H]1CC[C@]2(O)C(=O)CO`, for which the Potency result was “inactive”.

As to `CCOC(=O)C(F)(F)F`, the Potency entry is “inactive”.

Consider `CCCCCCCCCCCCCCCCCBr`, for which the activity change, negative = inhibition was 1.09% [at 23.6 µM] (inactive).

On to `Nc1nnc(-c2cccc(Cl)c2Cl)c(N)n1`, for which the Potency entry was “inactive”.

Turning to `Cc1c(OCC(F)(F)F)ccnc1CS(=O)c1nc2ccccc2[nH]1` (configuration not stated), the Potency result is “inactive”.

Turning to `CCCCCCCCCCC(CO)CCCCCCCC` (configuration not stated), the Potency result was “inactive”.

For `C1COCCN1`, the Potency result is “inactive”.

For the molecule `CCCCCCCCS`, the Potency entry is “inactive”.

Regarding `CCCCCCCCCCCCCCBr`, the Potency result was “inactive”.

For another assay the target is unchanged. Briefly: Acetylcholinesterase (AChE) small molecule antagonists: fluorescence cell-based qHTS assay (AID 1347398). Further: nearly all actives have a fitted effect of over 50% in size. Further: potency means the concentration at half of the fitted maximal effect. Conditions: SH-SY5Y cells; Potency: AChE activity; outcome: AChE activity; series mostly up to 115 µM. The method in brief:
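Read-out is Thiolite Green fluorescence at Ex/Em = 490/520 nm, formed by reaction with thiocholine released when cellular AChE in SH-SY5Y cells hydrolyzes acetylthiocholine. Compounds were preincubated 30 min at 37 C before substrate.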
Turning to `CC(=O)Oc1ccc2c(c1)CC[C@@H]1[C@@H]2CC[C@]2(C)[C@@H](O)CC[C@@H]12`, the Potency entry was “inactive”.

In the case of `CC(=O)Nc1ccc(S(=O)(=O)Nc2ccc([N+](=O)[O-])cc2)cc1`, the Potency entry is “inactive”.

`CO[Si](CCCn1c(=O)n(CCC[Si](OC)(OC)OC)c(=O)n(CCC[Si](OC)(OC)OC)c1=O)(OC)OC`: the Potency entry was “inactive”.

As to `CCCCCCCOC(=O)CCC`, the Potency entry is “inactive”.

As to `c1ccc2cc(Nc3ccc(Nc4ccc5ccccc5c4)cc3)ccc2c1`, the Potency result is “inactive”.

As to `O=C1c2ccccc2C(=O)C1c1ccc2cc(S(=O)(=O)O)cc(S(=O)(=O)O)c2n1`, the Potency result is “inactive”.

On to `CC(C)COC(=O)/C=C/c1ccccc1`, for which the Potency entry is “inactive”.

As to `O=S(=O)(O)CCO`, the Potency result is “inactive”.

`c1ccc(SSc2ccccc2)cc1`: the Potency entry was “inactive”.

As to `Cc1onc(-c2ccccc2)c1C(=O)Cl`, the Potency entry is “inactive”.

As for `O=Cc1ccc(C(=O)O)cc1`, the Potency entry is “inactive”.

For `C=CCOC(=O)/C=C\C(=O)OCC=C`, the Potency entry was “inactive”.

On to `CCn1c2ccccc2c2ccccc21`, for which the Potency result is “inactive”.

For the molecule `CCOCCOCCO`, the Potency entry was “inactive”.

Consider `CCCCCCCCCCCC(=O)OC`, for which the Potency entry was “inactive”.

With `COCc1c(C(C)C)nc(C(C)C)c(/C=C/[C@@H](O)C[C@@H](O)CC(=O)O)c1-c1ccc(F)cc1`, the Potency entry is “inactive”.

As for `CN(C)[C@@H]1C(=O)C(C(N)=O)=C(O)[C@@]2(O)C(=O)C3=C(O)c4c(O)cccc4C[C@H]3C[C@@H]12`, the Potency result is “inactive”.

In the case of `C/C=C/C(=O)N(CC)c1ccccc1C`, the Potency entry was “inactive”.

As to `O=C(O)Cn1cnnn1`, the Potency entry was “inactive”.

Take `F[B-](F)(F)F`: the Potency entry was “inactive”.

With `CC(=O)[O][Al][O]C(C)=O`, the Potency result was “inactive”.

For the molecule `[Cl][Sc]([Cl])[Cl]`, the Potency result was “inactive”.

As for `CCOC(=O)[C@H](CCc1ccccc1)N[C@@H](C)C(=O)N1C(=O)N(C)C[C@H]1C(=O)O`, the Potency result was “inactive”.

Regarding `CC(=O)/C=C/C1=C(C)CCCC1(C)C`, the Potency was 10.2 µM (active).

With `CC(=O)Oc1ccccc1C(=O)Nc1ncc([N+](=O)[O-])s1`, the Potency entry is “inactive”.

As for `CC(=O)OC/C=C(/C)CCC=C(C)C`, the Potency entry was “inactive”.

As for `O=C(Cn1ccnc1[N+](=O)[O-])NCc1ccccc1`, the Potency entry is “inactive”.

For `COC(C)(C)CCCC(C)CC=O` (configuration not stated), the Potency result is “inactive”.

Take `O=C1c2ccccc2C(=O)C1c1nc2ccccc2c(Br)c1O`: the Potency entry was “inactive”.

Regarding `CCCCCC/C=C/C(=O)OC`, the Potency entry was “inactive”.

Regarding `c1ccc(Cc2ccccc2)cc1`, the Potency entry is “inactive”.

Regarding `C[C@]12CCC(=O)C=C1CC[C@@H]1[C@@H]2CC[C@@]2(C)[C@H]1CC[C@]2(O)C(=O)CO`, the Potency result is “inactive”.

`CCOC(=O)C(F)(F)F`: the Potency result is “inactive”.

In the case of `CCCCCCCCCCCCCCCCCBr`, the activity change, negative = inhibition is -1.4% [at 23.8 µM] (inactive).

Regarding `Nc1nnc(-c2cccc(Cl)c2Cl)c(N)n1`, the Potency result is “inactive”.

Consider `Cc1c(OCC(F)(F)F)ccnc1CS(=O)c1nc2ccccc2[nH]1` (configuration not stated), for which the Potency entry was “inactive”.

For `CCCCCCCCCCC(CO)CCCCCCCC` (configuration not stated), the Potency result is “inactive”.

As to `C1COCCN1`, the Potency entry was “inactive”.

For the molecule `CCCCCCCCS`, the Potency entry was “inactive”.

`CCCCCCCCCCCCCCBr`: the Potency entry was “inactive”.
